Our source for the binding signal values is article PMC11006913.

One assay deals with CRX (Homo sapiens, UniProt O43186 26-111). The assay can be described thus: PBM; 200 nM protein, PBS. The settings on record: dsDNA, one strand shown.
Chain of CRX (Homo sapiens, UniProt O43186 26-111) (O43186 26-111): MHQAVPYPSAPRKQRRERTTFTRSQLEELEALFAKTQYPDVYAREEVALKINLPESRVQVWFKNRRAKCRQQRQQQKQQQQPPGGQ
Consider GCTTAAGC, for which the binding signal was 12.8 upbm affinity estimate (log intensity, higher = more binding, comparable within an allelic series).
With ACCGCACC, the binding signal was 8.25 upbm affinity estimate (log intensity, higher = more binding, comparable within an allelic series).
Turning to GGCGTCCC, the binding signal was 8.17 upbm affinity estimate (log intensity, higher = more binding, comparable within an allelic series).
In the case of CTTGCTAC, the binding signal is 8.21 upbm affinity estimate (log intensity, higher = more binding, comparable within an allelic series).
In the case of CCGGTCGA, the binding signal was 8.51 upbm affinity estimate (log intensity, higher = more binding, comparable within an allelic series).
On to ATTAAGCC, for which the binding signal was 12.8 upbm affinity estimate (log intensity, higher = more binding, comparable within an allelic series).
On to AATAATCT, for which the binding signal was 12.7 upbm affinity estimate (log intensity, higher = more binding, comparable within an allelic series).
In the case of CCTGGTGC, the binding signal is 8.29 upbm affinity estimate (log intensity, higher = more binding, comparable within an allelic series).
The same measure, in the same setting: under ACTGCTGG stands 8.37 upbm affinity estimate (log intensity, higher = more binding, comparable within an allelic series); under ATAACCCC, 10.6 upbm affinity estimate (log intensity, higher = more binding, comparable within an allelic series).
On to TGCGTCCA, for which the binding signal was 8.29 upbm affinity estimate (log intensity, higher = more binding, comparable within an allelic series).
Still for that read-out and setting: under AAGTAATA stands 10.4 upbm affinity estimate (log intensity, higher = more binding, comparable within an allelic series); under GTAGCAAC, 8.55 upbm affinity estimate (log intensity, higher = more binding, comparable within an allelic series); under AGAATCCC, 10.2 upbm affinity estimate (log intensity, higher = more binding, comparable within an allelic series).
In the case of GACGCTAC, the binding signal was 8.4 upbm affinity estimate (log intensity, higher = more binding, comparable within an allelic series).
Regarding GGAGACCC, the binding signal is 8.12 upbm affinity estimate (log intensity, higher = more binding, comparable within an allelic series).
Regarding CCTCGCCC, the binding signal is 8.43 upbm affinity estimate (log intensity, higher = more binding, comparable within an allelic series).
As for GGTTGCCA, the binding signal was 8.28 upbm affinity estimate (log intensity, higher = more binding, comparable within an allelic series).
Turning to CGAGTGCG, the binding signal is 8.19 upbm affinity estimate (log intensity, higher = more binding, comparable within an allelic series).
As for CTGGTCGA, the binding signal is 8.44 upbm affinity estimate (log intensity, higher = more binding, comparable within an allelic series).
Consider ACAGGCAC, for which the binding signal was 8.14 upbm affinity estimate (log intensity, higher = more binding, comparable within an allelic series).
With ACTGGACC, the binding signal is 8.04 upbm affinity estimate (log intensity, higher = more binding, comparable within an allelic series).
For the sequence CAGGTGCG, the binding signal is 8.4 upbm affinity estimate (log intensity, higher = more binding, comparable within an allelic series).
On the same count and under the same terms, with AGCACCAG the figure was 8.33 upbm affinity estimate (log intensity, higher = more binding, comparable within an allelic series); with CGGATTAC, 13.4 upbm affinity estimate (log intensity, higher = more binding, comparable within an allelic series); with CGGGACCC, 8.17 upbm affinity estimate (log intensity, higher = more binding, comparable within an allelic series).
Regarding GACCGAAC, the binding signal was 7.97 upbm affinity estimate (log intensity, higher = more binding, comparable within an allelic series).
For ACACGCCC, the binding signal was 8.11 upbm affinity estimate (log intensity, higher = more binding, comparable within an allelic series).
In the case of GCTATTTA, the binding signal was 10.3 upbm affinity estimate (log intensity, higher = more binding, comparable within an allelic series).
For the sequence AGGCATAA, the binding signal is 10.3 upbm affinity estimate (log intensity, higher = more binding, comparable within an allelic series).
GAATAAAC: the binding signal was 10 upbm affinity estimate (log intensity, higher = more binding, comparable within an allelic series).
As to GATTATAA, the binding signal is 12.7 upbm affinity estimate (log intensity, higher = more binding, comparable within an allelic series).
Take AATCTCCC: the binding signal is 10.7 upbm affinity estimate (log intensity, higher = more binding, comparable within an allelic series).
CAACCTGC: the binding signal is 8.42 upbm affinity estimate (log intensity, higher = more binding, comparable within an allelic series).
Regarding CACTAATC, the binding signal was 12.8 upbm affinity estimate (log intensity, higher = more binding, comparable within an allelic series).
Regarding ACGGTCCG, the binding signal was 8.25 upbm affinity estimate (log intensity, higher = more binding, comparable within an allelic series).
Same read-out and setting: with AAGTATAA the figure was 10.6 upbm affinity estimate (log intensity, higher = more binding, comparable within an allelic series).
Consider AGAGAGAC, for which the binding signal was 8.36 upbm affinity estimate (log intensity, higher = more binding, comparable within an allelic series).
Consider GATTATCC, for which the binding signal is 12.9 upbm affinity estimate (log intensity, higher = more binding, comparable within an allelic series).

In a further assay the target is CRX (Homo sapiens, UniProt O43186 26-111, E42D). The assay can be described thus: PBM; 200 nM protein, PBS. The settings on record: dsDNA, one strand shown.
Chain of CRX (Homo sapiens, UniProt O43186 26-111, E42D) (O43186 26-111 E42D): as the sequence (O43186 26-111) above, with E17D counted along it
In the case of GCTTAAGC, the binding signal was 12.7 upbm affinity estimate (log intensity, higher = more binding, comparable within an allelic series).
On the same count and under the same terms, under ACCGCACC stands 8.39 upbm affinity estimate (log intensity, higher = more binding, comparable within an allelic series).
For GGCGTCCC, the binding signal was 8.13 upbm affinity estimate (log intensity, higher = more binding, comparable within an allelic series).
The same measure, in the same setting: under CTTGCTAC stands 8.34 upbm affinity estimate (log intensity, higher = more binding, comparable within an allelic series); under CCGGTCGA, 8.46 upbm affinity estimate (log intensity, higher = more binding, comparable within an allelic series); under ATTAAGCC, 12.8 upbm affinity estimate (log intensity, higher = more binding, comparable within an allelic series).
With AATAATCT, the binding signal is 12.7 upbm affinity estimate (log intensity, higher = more binding, comparable within an allelic series).
Take CCTGGTGC: the binding signal was 8.25 upbm affinity estimate (log intensity, higher = more binding, comparable within an allelic series).
For the sequence ACTGCTGG, the binding signal was 8.49 upbm affinity estimate (log intensity, higher = more binding, comparable within an allelic series).
Take ATAACCCC: the binding signal is 10.4 upbm affinity estimate (log intensity, higher = more binding, comparable within an allelic series).
As to TGCGTCCA, the binding signal was 8.26 upbm affinity estimate (log intensity, higher = more binding, comparable within an allelic series).
As for AAGTAATA, the binding signal is 10.3 upbm affinity estimate (log intensity, higher = more binding, comparable within an allelic series).
Consider GTAGCAAC, for which the binding signal is 8.49 upbm affinity estimate (log intensity, higher = more binding, comparable within an allelic series).
Regarding AGAATCCC, the binding signal was 10 upbm affinity estimate (log intensity, higher = more binding, comparable within an allelic series).
For the sequence GACGCTAC, the binding signal is 8.38 upbm affinity estimate (log intensity, higher = more binding, comparable within an allelic series).
On the same count and under the same terms, under GGAGACCC stands 8.25 upbm affinity estimate (log intensity, higher = more binding, comparable within an allelic series); under CCTCGCCC, 8.52 upbm affinity estimate (log intensity, higher = more binding, comparable within an allelic series).
As for GGTTGCCA, the binding signal was 8.39 upbm affinity estimate (log intensity, higher = more binding, comparable within an allelic series).
Take CGAGTGCG: the binding signal was 8.15 upbm affinity estimate (log intensity, higher = more binding, comparable within an allelic series).
As to CTGGTCGA, the binding signal is 8.35 upbm affinity estimate (log intensity, higher = more binding, comparable within an allelic series).
ACAGGCAC: the binding signal is 8.14 upbm affinity estimate (log intensity, higher = more binding, comparable within an allelic series).
For the sequence ACTGGACC, the binding signal was 8.07 upbm affinity estimate (log intensity, higher = more binding, comparable within an allelic series).
On the same count and under the same terms, with CAGGTGCG the figure was 8.3 upbm affinity estimate (log intensity, higher = more binding, comparable within an allelic series).
As to AGCACCAG, the binding signal is 8.39 upbm affinity estimate (log intensity, higher = more binding, comparable within an allelic series).
Take CGGATTAC: the binding signal was 13.3 upbm affinity estimate (log intensity, higher = more binding, comparable within an allelic series).
For the sequence CGGGACCC, the binding signal was 8.21 upbm affinity estimate (log intensity, higher = more binding, comparable within an allelic series).
Consider GACCGAAC, for which the binding signal was 8.09 upbm affinity estimate (log intensity, higher = more binding, comparable within an allelic series).
ACACGCCC: the binding signal was 8.24 upbm affinity estimate (log intensity, higher = more binding, comparable within an allelic series).
Consider GCTATTTA, for which the binding signal is 10.1 upbm affinity estimate (log intensity, higher = more binding, comparable within an allelic series).
In the case of AGGCATAA, the binding signal was 10.1 upbm affinity estimate (log intensity, higher = more binding, comparable within an allelic series).
Consider GAATAAAC, for which the binding signal is 9.83 upbm affinity estimate (log intensity, higher = more binding, comparable within an allelic series).
As to GATTATAA, the binding signal is 12.6 upbm affinity estimate (log intensity, higher = more binding, comparable within an allelic series).
Still for that read-out and setting: under AATCTCCC stands 10.4 upbm affinity estimate (log intensity, higher = more binding, comparable within an allelic series); under CAACCTGC, 8.42 upbm affinity estimate (log intensity, higher = more binding, comparable within an allelic series).
For the sequence CACTAATC, the binding signal is 12.6 upbm affinity estimate (log intensity, higher = more binding, comparable within an allelic series).
On the same count and under the same terms, with ACGGTCCG the figure was 8.46 upbm affinity estimate (log intensity, higher = more binding, comparable within an allelic series).
AAGTATAA: the binding signal was 10.5 upbm affinity estimate (log intensity, higher = more binding, comparable within an allelic series).
Still for that read-out and setting: under AGAGAGAC stands 8.46 upbm affinity estimate (log intensity, higher = more binding, comparable within an allelic series); under GATTATCC, 12.9 upbm affinity estimate (log intensity, higher = more binding, comparable within an allelic series).

For another assay, the target named is CRX (Homo sapiens, UniProt O43186 26-111, R41L). Nature of the assay: PBM; 200 nM protein, PBS. The settings on record: dsDNA, one strand shown.
Chain of CRX (Homo sapiens, UniProt O43186 26-111, R41L) (O43186 26-111 R41L): as the sequence (O43186 26-111) above, with R16L counted along it
Turning to GCTTAAGC, the binding signal is 11.7 upbm affinity estimate (log intensity, higher = more binding, comparable within an allelic series).
As for ACCGCACC, the binding signal was 8.35 upbm affinity estimate (log intensity, higher = more binding, comparable within an allelic series).
Consider GGCGTCCC, for which the binding signal is 8.1 upbm affinity estimate (log intensity, higher = more binding, comparable within an allelic series).
In the case of CTTGCTAC, the binding signal was 8.28 upbm affinity estimate (log intensity, higher = more binding, comparable within an allelic series).
Turning to CCGGTCGA, the binding signal was 8.45 upbm affinity estimate (log intensity, higher = more binding, comparable within an allelic series).
Take ATTAAGCC: the binding signal was 12.2 upbm affinity estimate (log intensity, higher = more binding, comparable within an allelic series).
Same read-out and setting: under AATAATCT stands 12.6 upbm affinity estimate (log intensity, higher = more binding, comparable within an allelic series); under CCTGGTGC, 8.32 upbm affinity estimate (log intensity, higher = more binding, comparable within an allelic series); under ACTGCTGG, 8.37 upbm affinity estimate (log intensity, higher = more binding, comparable within an allelic series).
Still for that read-out and setting: under ATAACCCC stands 10.2 upbm affinity estimate (log intensity, higher = more binding, comparable within an allelic series).
In the case of TGCGTCCA, the binding signal was 8.23 upbm affinity estimate (log intensity, higher = more binding, comparable within an allelic series).
On to AAGTAATA, for which the binding signal was 10.1 upbm affinity estimate (log intensity, higher = more binding, comparable within an allelic series).
For GTAGCAAC, the binding signal was 8.42 upbm affinity estimate (log intensity, higher = more binding, comparable within an allelic series).
Turning to AGAATCCC, the binding signal was 10.1 upbm affinity estimate (log intensity, higher = more binding, comparable within an allelic series).
On the same count and under the same terms, with GACGCTAC the figure was 8.27 upbm affinity estimate (log intensity, higher = more binding, comparable within an allelic series); with GGAGACCC, 8.36 upbm affinity estimate (log intensity, higher = more binding, comparable within an allelic series); with CCTCGCCC, 8.44 upbm affinity estimate (log intensity, higher = more binding, comparable within an allelic series).
As for GGTTGCCA, the binding signal is 8.41 upbm affinity estimate (log intensity, higher = more binding, comparable within an allelic series).
Take CGAGTGCG: the binding signal is 8.17 upbm affinity estimate (log intensity, higher = more binding, comparable within an allelic series).
Regarding CTGGTCGA, the binding signal was 8.29 upbm affinity estimate (log intensity, higher = more binding, comparable within an allelic series).
Consider ACAGGCAC, for which the binding signal was 8.23 upbm affinity estimate (log intensity, higher = more binding, comparable within an allelic series).
As for ACTGGACC, the binding signal was 8.11 upbm affinity estimate (log intensity, higher = more binding, comparable within an allelic series).
Regarding CAGGTGCG, the binding signal is 8.29 upbm affinity estimate (log intensity, higher = more binding, comparable within an allelic series).
Turning to AGCACCAG, the binding signal is 8.39 upbm affinity estimate (log intensity, higher = more binding, comparable within an allelic series).
Take CGGATTAC: the binding signal was 13.3 upbm affinity estimate (log intensity, higher = more binding, comparable within an allelic series).
Same read-out and setting: with CGGGACCC the figure was 8.21 upbm affinity estimate (log intensity, higher = more binding, comparable within an allelic series); with GACCGAAC, 8.18 upbm affinity estimate (log intensity, higher = more binding, comparable within an allelic series).
ACACGCCC: the binding signal is 8.26 upbm affinity estimate (log intensity, higher = more binding, comparable within an allelic series).
Consider GCTATTTA, for which the binding signal was 10 upbm affinity estimate (log intensity, higher = more binding, comparable within an allelic series).
As to AGGCATAA, the binding signal was 9.78 upbm affinity estimate (log intensity, higher = more binding, comparable within an allelic series).
As for GAATAAAC, the binding signal is 9.51 upbm affinity estimate (log intensity, higher = more binding, comparable within an allelic series).
Take GATTATAA: the binding signal was 12.6 upbm affinity estimate (log intensity, higher = more binding, comparable within an allelic series).
For AATCTCCC, the binding signal was 10.6 upbm affinity estimate (log intensity, higher = more binding, comparable within an allelic series).
As for CAACCTGC, the binding signal was 8.35 upbm affinity estimate (log intensity, higher = more binding, comparable within an allelic series).
For CACTAATC, the binding signal was 12 upbm affinity estimate (log intensity, higher = more binding, comparable within an allelic series).
For ACGGTCCG, the binding signal is 8.16 upbm affinity estimate (log intensity, higher = more binding, comparable within an allelic series).
As to AAGTATAA, the binding signal was 10.2 upbm affinity estimate (log intensity, higher = more binding, comparable within an allelic series).
Regarding AGAGAGAC, the binding signal is 8.33 upbm affinity estimate (log intensity, higher = more binding, comparable within an allelic series).
Take GATTATCC: the binding signal was 12.8 upbm affinity estimate (log intensity, higher = more binding, comparable within an allelic series).
